Compound activity (PubChem)
Pf growth 96h – inhibits malaria parasite growth, 96 h | AID 504834 | 320,000 tested, 6.9% active | P. falciparum luciferase reporter growth, 96 h | Potency, µM (doses to about 28.7 µM), for the others: at the top dose activity change, negative = inhibition, most hits filed as inhibitors; also: potency is read from the fitted curve at half-maximal effect; % is scaled to controls: 0 for no effect and ±100 for the full control effect
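Two-generation exposure (96 h) targets delayed-death phenotype. Reporter parasites carrying integrated firefly luciferase, in red cells at 2% hematocrit and 0.05% parasitemia final, kept at 37 C, 5% CO2; luminescence loss indicates inhibition.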
Shiga inhibitor – inhibitors of Shiga toxin in Vero cells. Vero cells, Shiga toxin protein synthesis inhibition reporter. inhibition, % at 38.7 µM. 290,000 tested, 9.2% active. AID 2315; in the data active = inhibition mostly above about 28%, no sharp cut-off; inactive = mostly below about 43%; also: 0% is about no effect
Pf growth 48h – inhibits P. falciparum growth in the first generation, 48 h; P. falciparum luciferase growth in erythrocytes, 48 h; Potency, µM (doses to about 28.7 µM), inactives show at the top dose activity change, negative = inhibition, most hits filed as inhibitors; 310,000 tested, 5.9% active; AID 504832; also: potency is read from the fitted curve at half-maximal effect; % is scaled to controls: 0 for no effect and ±100 for the full control effect
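Here the parasites carry a stable luciferase gene and grow inside erythrocytes in Albumax-based RPMI medium with compound for one erythrocytic cycle. Activity is scored as loss of luminescent signal.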
CHX counter – affects cycloheximide protein synthesis inhibition readout, counter-screen; AID 2314; cell reporter, cycloheximide protein synthesis inhibition counterscreen; max response, %; 300,000 tested, 12% active; in the data active = max response mostly above about 13%, no sharp cut-off; inactive = mostly below about 14%; also: read at 38.3 µM for the half of the compounds with a filed dose; 0% is about no effect
Sm TGR inh – blocks Schistosoma mansoni thioredoxin glutathione reductase; AID 485364; purified TGR, DTNB reduction, TNB absorbance 405 nm; Potency, µM (highest dose often 114 µM), inactives show at the highest dose activity change, negative = inhibition, actives largely listed as inhibitors; Q962Y6; 360,000 tested, 3% active; also: potency is read from the fitted curve at half-maximal effect; % is scaled to controls: 0 for no effect and ±100 for the full control effect; nearly all actives have a fitted effect of over 60% in size
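First, TGR (20 nM dispensed) and NADPH were mixed with compound. Second, a 15 min room-temperature incubation followed. Third, further NADPH and then DTNB were added to start the reaction. Finally, TNB absorbance was monitored kinetically.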
NS1 function inh – influenza NS1 inhibition; 270,000 tested, 0.4% active; Potency, µM (series often up to 46.1 µM), without a hit: at the highest dose activity, positive = more growth; calls by dose curve; also: potency is read from the fitted curve at half-maximal effect; actives are rising curves; nearly all actives have a fitted effect of over 50% in size
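In this qHTS, NS1 from influenza A is expressed in budding yeast, where it slows growth. Cells are switched from glucose to 2% galactose medium (pH 6.0, -URA), treated with compound, and growth recovery is read at OD600.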
An asterisk follows results filed as active; [ ] = dose if it differs, or a comment. Shown are actives, neighbours in structure and some others; about 21% of the full set was active somewhere. Unless noted, calls follow the shape of the dose curve; as a rule, active = well fitted curve in the direction sought with a large enough effect; inconclusive = small, poorly fitted or top-dose-only effect, or another doubt; inactive = no such curve, though single readings can be large; an effect the other way counts as inactive or inconclusive.

Screening CCCCCc1ccc(-c2ccc(Br)cc2)nc1 returned Sm TGR inh -2.8%.
CC(NCc1ccc(OCC(N)=O)cc1)C12CC3CC(CC(C3)C1)C2 (stereo unspecified) was read as Pf growth 96h 11.8%, Shiga inhibitor 9.2, Pf growth 48h inconclusive, CHX counter -1.2, Sm TGR inh 1.2% and NS1 function inh -10.2%.
For O=C(Nc1cc(-c2ccccc2)cs1)c1ccco1 the results were Pf growth 96h 2.33µM*, Pf growth 48h inconclusive and Sm TGR inh 0.1%.
Cc1ccc(Nc2nc(N3CCOCC3)nc(N3CCOCC3)n2)cc1 was read as Pf growth 96h inconclusive, Shiga inhibitor -2.9, Pf growth 48h inconclusive, CHX counter 14.1*, Sm TGR inh 7.4% and NS1 function inh -29.1%.
CCOC(=O)N1CCN(/C=C(\C#N)c2nc3ccccc3s2)CC1 was read as Pf growth 96h -24.3%, Shiga inhibitor 81.5*, Pf growth 48h 6.0%, CHX counter 15.0*, Sm TGR inh 1.8% and NS1 function inh -19.2%.
`Cc1ccc(CNC(=O)c2ccc(-n3cnc4cccnc43)cc2)cc1` gave Sm TGR inh -0.6%.
Screening CCNC(=S)Nc1cc(C)ccn1 returned Pf growth 96h 34.3%, Shiga inhibitor 29.0*, Pf growth 48h -9.4%, CHX counter 13.7, Sm TGR inh inconclusive and NS1 function inh 1.8%.
`CC(C)(C)OC(=O)[C@H](CCCCN)NC(=O)c1nc[nH]c1C(=O)NCCCCCN` gave Pf growth 96h 23.0%, Pf growth 48h -17.5% and Sm TGR inh -6.6%.
`Cc1cc(/C=C(\C#N)C(=O)NC2CCCCCC2)c(C)[nH]1` gave Pf growth 96h 196.7%, Shiga inhibitor 45.9, Pf growth 48h 35.9%, CHX counter 35.3*, Sm TGR inh inconclusive and NS1 function inh -0.8%.
For CCn1c(SC)nc2c(c1=O)SC(C)C2 (stereo unspecified) the results were Pf growth 96h 2.33µM*, Shiga inhibitor 4.1, Pf growth 48h inconclusive, CHX counter -1.9, Sm TGR inh 0.3% and NS1 function inh -9.9%.
For CCCN(CC(=O)Nc1ccccc1C)C(=O)/C=C/c1ccc(OCC)c(OC)c1 the results were Pf growth 96h inconclusive, Pf growth 48h 9.28µM* and Sm TGR inh -21.4%.
Screening CCn1c2ccccc2c2cc(NC(C)=O)ccc21 returned Pf growth 96h -8.1%, Shiga inhibitor -13.5, CHX counter -1.5, Sm TGR inh 10.1% and NS1 function inh -72.9%.
For Cc1cccc(OCC(=O)Nc2sc3c(c2C#N)CCC3)c1 the results were Pf growth 96h 75.2%, Shiga inhibitor 60.2*, Pf growth 48h 49.2%, CHX counter 21.2*, Sm TGR inh -10.3% and NS1 function inh 13.3%.
O=C(Nc1nc(-c2cccc3ccccc23)cs1)c1ccc2c(c1)S(=O)(=O)c1ccccc1C2=O was read as Pf growth 96h 30.0%, Shiga inhibitor 61.9*, Pf growth 48h 66.2%, CHX counter 21.4* and NS1 function inh 1.4%.
Screening O=C(COc1ccc2ccccc2c1)N1CCN(c2ccccc2O)CC1 returned Pf growth 96h -14.4%, Shiga inhibitor -2.2, Pf growth 48h inconclusive, CHX counter -4.3, Sm TGR inh -5.3% and NS1 function inh -64.9%.
For CC(NC(=O)Cc1ccccc1)c1cc2c(cc1Br)OCCCO2 (stereo unspecified) the results were Pf growth 96h 3.1%, Shiga inhibitor 15.4, Pf growth 48h 8.4%, CHX counter -3.2, Sm TGR inh 7.8% and NS1 function inh -3.3%.
CCC(C)c1ccc(NC(=O)CN(C)CC(=O)Nc2cccc(OC)c2)cc1 (stereo unspecified) was read as Pf growth 96h inconclusive, Shiga inhibitor 21.2, Pf growth 48h 11.7µM*, CHX counter 13.4 and Sm TGR inh 5.0%.
`COc1ccc(-c2nc3ccccc3s2)cc1NC(=O)COc1ccc(C)cc1` gave Sm TGR inh 1.8%.
Screening CCNc1nc(NCC)nc(N(C)N)n1 returned Pf growth 96h inconclusive, Shiga inhibitor -5.1, Pf growth 48h inconclusive, CHX counter -0.5, Sm TGR inh 5.0% and NS1 function inh -4.6%.
Screening CCOc1nc(S(=O)(=O)c2ccc(C)cc2)c(Cl)s1 returned Pf growth 96h 0.0%[5.75 µM], Shiga inhibitor 15.6, Pf growth 48h 0.0%, CHX counter 1.3, Sm TGR inh -6.6% and NS1 function inh 1.3%.
For C=CCC(=O)NC(C)c1cnn(-c2ccccc2C)c1C (stereo unspecified) the results were Pf growth 96h 12.4%, Shiga inhibitor 3.8, Pf growth 48h 0.2%, CHX counter 10.8, Sm TGR inh 0.2% and NS1 function inh 3.7%.
For CCCC(=O)Nc1ccc2oc(-c3cccnc3)nc2c1 the results were Shiga inhibitor 54.3*, Pf growth 48h 31.4%, CHX counter 24.5*, Sm TGR inh 5.0% and NS1 function inh -6.8%.
CCOc1ccc(-c2nnc(SCc3nc4ccccc4[nH]3)n2N)cc1 was read as Shiga inhibitor 82.0, Pf growth 48h inconclusive, CHX counter 42.2*, Sm TGR inh 0.3% and NS1 function inh 17.8%.
`Cc1ccc(NC2=CC(=O)CC(c3ccc(Cl)cc3)C2)cc1` (stereo unspecified) gave Pf growth 96h inconclusive, Shiga inhibitor -13.2, Pf growth 48h 13.1µM*, CHX counter 2.1, Sm TGR inh 2.2% and NS1 function inh -4.6%.
CCCOc1c(Br)cc(C2C3=C(CCCC3=O)N(C)C3=C2C(=O)CCC3)cc1OC was read as Pf growth 96h -17.7%, Shiga inhibitor -4.9, Pf growth 48h 9.28µM*, CHX counter -4.6, Sm TGR inh 4.2% and NS1 function inh 5.3%.
`Cc1c(C(=O)NCc2ccc(Cl)cc2)oc2ccc3c(c12)C(=O)CC(C)(C)O3` gave Sm TGR inh 1.6%.
COc1ccc(NC2(c3ccccc3)OC(=O)c3ccccc32)cc1 (stereo unspecified) was read as Pf growth 96h 50.6%, Shiga inhibitor 12.4, Pf growth 48h 15.9%, CHX counter -1.5 and Sm TGR inh 1.3%.
Cn1cnnc1SCc1ccc(C(=O)N=Nc2c(O)n(C)c3ccccc23)cc1 was read as Pf growth 96h 10.4µM*, Shiga inhibitor -9.8, Pf growth 48h inconclusive, CHX counter 8.8, Sm TGR inh -7.3% and NS1 function inh -0.6%.
Screening CCCCOC(=O)c1ccc(NC(=O)c2sc3nc(C)cc(C)c3c2N)cc1 returned Sm TGR inh 15.9%.
